Assay results from PubChem BioAssay (NCI).
Values joined by “and” are separate entries in the source; they are usually repeats but may differ in a detail not shown here. Identical values can stand only once. About 79,000 compounds went through this panel and 15% of them were active in at least one assay; those are over-represented in the sample as a whole. Where a structure was tested more than once in an assay, its records may differ in their call. Active and inactive are the calls of the source. Rule as the data show it: active = growth inhibition above about 70%; inactive = the rest.

Legend:
[1] = NCI Yeast Anticancer Drug Screen. Data for the rad52 strain (AID 147);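 also: 0% = growth of vehicle-treated control cultures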; conditions: S. cerevisiae rad52 mutant growth inhibition, stronger effect = higher value
Outline: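 Here a repair-compromised yeast strain receives each compound; its growth is then quantified and normalised to vehicle-only controls.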

[2] = NCI Yeast Anticancer Drug Screen. Data for the wt1 strain (AID 149);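 also: 0% = growth of vehicle-treated wt1 cultures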; conditions: S. cerevisiae wt1 strain (SPY 50644) growth inhibition, stronger effect = higher value
Outline: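 The wt1 strain was treated with compounds, and growth was compared with vehicle-treated cultures to give inhibition.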

[3] = NCI Yeast Anticancer Drug Screen. Data for the rad50EPP+ strain (AID 151);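 also: 0% = growth of vehicle-treated control cultures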; conditions: S. cerevisiae rad50 mutant strain, stronger effect = higher value
Outline: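 Read-out is yeast growth inhibition relative to vehicle; cells used were the rad50EPP+ strain.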

[4] = NCI Yeast Anticancer Drug Screen. Data for the rad50 strain (AID 155);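 also: 0% = growth of vehicle-only cultures of the same strain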; conditions: S. cerevisiae rad50 strain growth inhibition, stronger effect = higher value
Outline: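 Cells are treated with compound, grown, and their growth is then scored against vehicle-only cultures of the same repair-deficient yeast strain.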

[5] = NCI Yeast Anticancer Drug Screen. Data for the mec2-1 strain (AID 157); conditions: S. cerevisiae mec2-1 strain, stronger effect = higher value
Outline: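 Using mec2-1 yeast: add compound, measure growth, express inhibition versus vehicle-treated cultures.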

[6] = NCI Yeast Anticancer Drug Screen. Data for the rad14 strain (AID 159);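 also: 0% = growth of vehicle-treated control cultures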; conditions: S. cerevisiae rad14 strain growth inhibition, stronger effect = higher value
Outline: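 Readout: yeast growth inhibition, referenced to vehicle-only cultures. Strain bears a defined alteration in DNA damage repair.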

[7] = NCI Yeast Anticancer Drug Screen. Data for the sgs1 mgt1 strain (AID 161);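 also: 0% = growth of cultures given vehicle only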; conditions: S. cerevisiae sgs1 mgt1 strain, stronger effect = higher value
Outline: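 Percent growth inhibition was derived by comparing compound-exposed mutant yeast with vehicle-exposed cultures. The strain carries alterations in DNA damage repair.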

[8] = NCI Yeast Anticancer Drug Screen. Data for the CLN2oe strain (AID 163);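 also: 0% = growth of vehicle-only control cultures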; conditions: S. cerevisiae CLN2oe strain, stronger effect = higher value
Outline: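 Whole-cell yeast growth assay. A strain engineered for altered cell-cycle control received compound, and inhibition relative to vehicle-treated cultures was recorded.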

[9] = NCI Yeast Anticancer Drug Screen. Data for the cln2 rad14 strain (AID 165);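 also: 0% = growth equal to vehicle treated cultures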; conditions: S. cerevisiae cln2 rad14 strain, stronger effect = higher value
Outline: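 Yeast strain cln2 rad14, bearing defects in cell cycle control and DNA repair, serves as the test system; values reflect growth inhibition compared with vehicle.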

[10] = NCI Yeast Anticancer Drug Screen. Data for the bub3 strain (AID 167); conditions: S. cerevisiae bub3 mutant strain, stronger effect = higher value
Outline: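 Part of a panel of yeast mutants defective in DNA damage repair or cell cycle regulation. Each strain is grown with compound, and inhibition is calculated relative to solvent-treated cultures.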

[11] = NCI Yeast Anticancer Drug Screen. Data for the wt2 strain (AID 169);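 also: 0% = growth of vehicle-treated yeast cultures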; conditions: S. cerevisiae wt2 strain growth inhibition, stronger effect = higher value
Outline: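 Treated yeast vs. vehicle-treated yeast: growth inhibition determined.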

[12] = NCI Yeast Anticancer Drug Screen. Data for the sgs1 strain (AID 173);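 also: 0% = growth of vehicle-only control cultures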; conditions: S. cerevisiae sgs1 mutant, stronger effect = higher value
Outline: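 A genetically defined yeast mutant is incubated with the test compound, and its growth is compared to that of the same strain given vehicle.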

[13] = NCI Yeast Anticancer Drug Screen. Data for the mlh1 rad18 strain (AID 175); conditions: S. cerevisiae mlh1 rad18 strain growth inhibition, stronger effect = higher value
Outline: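 Steps: expose repair-defective yeast to compound; measure growth; express inhibition against vehicle-treated controls.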

[14] = NCI Yeast Anticancer Drug Screen. Data for the rad18 strain (AID 177); conditions: S. cerevisiae rad18 mutant growth inhibition, stronger effect = higher value
Outline: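 Measured value is growth inhibition of a yeast strain bearing a DNA repair alteration, referenced to vehicle-treated cells.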

[15] = NCI Yeast Anticancer Drug Screen. Data for the mlh1 strain (AID 171);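 also: 0% = growth of vehicle-treated control cultures of the same strain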; conditions: S. cerevisiae mlh1 strain growth inhibition, stronger effect = higher value
Outline: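 A yeast strain with a defined genetic lesion serves as the test organism. Cultures receive compound or vehicle, and growth is measured.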

[16] = at 5.0 µM (retest, dose inferred, filed as 0.5)
[17] = at 50.0 µM (retest, dose inferred, filed as 5.0)

Measured: growth inhibition

CCn1ncc(N=O)c1N
inactive: [1]; at 1.2 µM 0% | [1]; at 3.7 µM 3% | [1]; at 11.0 µM 9% | [1]; at 33.0 µM 29% | [1]; at 100.0 µM 58% | [2]; at 1.2 µM 6% | [2]; at 3.7 µM 14% | [2]; at 11.0 µM 23% | [2]; at 33.0 µM 24% | [2]; at 100.0 µM 39% | [3]; at 1.2 µM 0% | [3]; at 3.7 µM -4% | [3]; at 11.0 µM 3% | [3]; at 33.0 µM 28% | [4]; at 1.2 µM -1% | [4]; at 3.7 µM -1% | [4]; [16] 27% | [4]; at 11.0 µM 6% | [4]; at 33.0 µM 24% | [4]; [17] 61% | [4]; at 100.0 µM 54% | [5]; at 1.2 µM 3% | [5]; at 3.7 µM 11% | [5]; [16] 8% | [5]; at 11.0 µM 23% | [5]; at 33.0 µM 37% | [5]; [17] 35% | [5]; at 50.0 µM 67% and 42% | [5]; at 100.0 µM 57% | [6]; at 1.2 µM -2% | [6]; at 3.7 µM 4% | [6]; at 11.0 µM 15% | [6]; at 33.0 µM 32% | [6]; at 100.0 µM 41% | [7]; [16] 21% | [7]; [17] 61% | [7]; at 50.0 µM 62.5% and 19.6% | [8]; at 1.2 µM -6% | [8]; at 3.7 µM -5% | [8]; at 11.0 µM 15% | [8]; at 33.0 µM 43% | [8]; at 100.0 µM 53% | [9]; [16] 9% | [9]; [17] 12% | [9]; at 50.0 µM 35.1% and 40.8% | [10]; at 1.2 µM 2% | [10]; at 3.7 µM 9% | [10]; [16] 41% | [10]; at 11.0 µM 33% | [10]; at 33.0 µM 64% | [10]; [17] 68% | [11]; at 1.2 µM 6% | [11]; at 3.7 µM 18% | [11]; at 11.0 µM 26% | [11]; at 33.0 µM 25% | [11]; at 100.0 µM 39% | [12]; at 1.2 µM 5% | [12]; at 3.7 µM 16% | [12]; at 11.0 µM 26% | [12]; at 33.0 µM 39% | [12]; at 100.0 µM 61% | [13]; [16] 33% | [14]; at 1.2 µM 1% | [14]; at 3.7 µM 8% | [14]; at 11.0 µM 9% | [14]; at 33.0 µM 51%
active: [3]; at 100.0 µM 71% | [10]; at 100.0 µM 78% | [13]; [17] 73% | [14]; at 100.0 µM 74%
87.3% (active) and 26.6% (inactive): [13]; at 50.0 µM
81.4% (active) and 51% (inactive): [10]; at 50.0 µM
70.2% (active) and 51.5% (inactive): [4]; at 50.0 µM

Cc1ccc(Nc2c3c(c(C#N)c4nc5ccccc5n24)CCCC3)cc1
inactive: [1]; at 1.2 µM 6% | [1]; at 3.7 µM 21% | [1]; at 11.0 µM 24% | [2]; at 1.2 µM 7% | [2]; at 3.7 µM 26% | [2]; at 11.0 µM 23% | [2]; at 33.0 µM 40% | [2]; at 100.0 µM 59% | [3]; at 1.2 µM 14% | [3]; at 3.7 µM 23% | [3]; at 11.0 µM 27% | [3]; at 33.0 µM 38% | [3]; at 100.0 µM 31% | [4]; at 1.2 µM 1% | [4]; at 3.7 µM 32% | [4]; [16] 31% | [4]; at 11.0 µM 23% | [4]; at 50.0 µM 63.3% | [5]; at 1.2 µM -15% | [5]; at 3.7 µM 15% | [5]; [16] 12% | [5]; at 11.0 µM 11% | [5]; at 33.0 µM 65% | [5]; [17] 58% | [5]; at 50.0 µM 66% | [6]; at 1.2 µM 1% | [6]; at 3.7 µM 10% | [6]; at 11.0 µM 10% | [6]; at 33.0 µM 25% | [6]; at 100.0 µM 36% | [7]; [16] 16% | [7]; [17] 30% | [8]; at 1.2 µM 20% | [8]; at 3.7 µM 34% | [8]; at 11.0 µM 21% | [8]; at 100.0 µM 62% | [9]; [16] 21% | [9]; [17] 14% | [10]; at 1.2 µM 8% | [10]; at 3.7 µM 15% | [10]; [16] 26% | [10]; at 11.0 µM 23% | [10]; [17] 34% | [15]; at 1.2 µM -5% | [15]; at 3.7 µM 15% | [15]; at 11.0 µM 22% | [12]; at 1.2 µM 30% | [12]; at 3.7 µM 34% | [12]; at 11.0 µM 29% | [13]; [16] 28% | [13]; [17] 68% | [13]; at 50.0 µM 6.1% | [14]; at 1.2 µM 6% | [14]; at 3.7 µM 27% | [14]; at 11.0 µM 38%
active: [1]; at 33.0 µM 70% | [1]; at 100.0 µM 72% | [4]; at 33.0 µM 71% | [4]; [17] 74% | [4]; at 100.0 µM 70% | [5]; at 100.0 µM 73% | [7]; at 50.0 µM 74.5% | [8]; at 33.0 µM 70% | [9]; at 50.0 µM 72.8% | [10]; at 33.0 µM 74% | [10]; at 50.0 µM 78.8% | [10]; at 100.0 µM 76% | [15]; at 33.0 µM 78% | [15]; at 100.0 µM 78% | [12]; at 33.0 µM 77% | [12]; at 100.0 µM 81% | [14]; at 33.0 µM 75% | [14]; at 100.0 µM 72%

CCN(CC)CC(O)c1cc(-c2ccc(Cl)cc2)nc2c(-c3ccccc3)cccc12 (stereo unspecified)
inactive: [1]; at 1.2 µM -1% | [1]; at 3.7 µM -1% | [2]; at 1.2 µM 0% | [2]; at 3.7 µM -2% | [3]; at 1.2 µM -1% | [3]; at 3.7 µM 7% | [4]; at 1.2 µM 1% | [4]; at 3.7 µM 6% | [4]; [16] 48% | [5]; at 1.2 µM -8% | [5]; at 3.7 µM -3% | [5]; [16] 32%
active: [1]; at 11.0 µM 98% | [1]; at 33.0 µM 98% | [1]; at 100.0 µM 93% | [2]; at 11.0 µM 98% | [2]; at 33.0 µM 98% | [2]; at 100.0 µM 95% | [3]; at 11.0 µM 96% | [3]; at 33.0 µM 98% | [3]; at 100.0 µM 95% | [4]; at 11.0 µM 98% | [4]; at 33.0 µM 98% | [4]; [17] 94% | [4]; at 50.0 µM 94.7% | [4]; at 100.0 µM 93% | [5]; at 11.0 µM 98% | [5]; at 33.0 µM 98% | [5]; [17] 98% | [5]; at 50.0 µM 87.9%
